Hits are enriched below; roughly 3.8% of the tested compounds scored in any of these assays.
ATXN2 expr inh: reduces ATXN2 reporter expression in HEK-293 cells | HEK-293 ATXN2-luciferase reporter, luminescence, 24 h | Potency, µM (top dose mostly 57 µM), usual class: inhibitors | 0.72% of 360,000 active | AID 1745845; note: nearly all actives have a fitted effect of over 55% in size
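ATXN2-luciferase reporter cells (luciferase flanked by upstream and downstream ATXN2 gene portions) were treated 24 h at 37 °C with compounds at up to 57 uM. SteadyGlo luminescence gave expression; GF-AFC fluorescence gave viability.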
TGFb inhibitor: blocks TGF-b signaling | HepG2 CAGA-GFP TGF-b/SMAD3 reporter, GFP fluorescence, 18 h; TGF-beta stimulated, 500 pg/mL final | Potency, µM (highest dose often 46.1 µM), most hits filed as inhibitors | 1.2% of 410,000 active | AID 588855; note: nearly all actives have a fitted effect of over 65% in size
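Inhibition was scored as loss of TGF-beta-induced (500 pg/mL final, 18 hours, 37 degrees C) GFP in HEPG2 cells carrying a CAGA-GFP reporter, in DMEM with 1% FBS. Well GFP was summed per cell; Activity was normalised to unstimulated and stimulated DMSO wells, then concentration-response fitting.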
Nrf2 inh: Nrf2 pathway inhibition; 2.1% of 360,000 active; AID 504444; Potency, µM (highest dose often 46 µM), usual class: inhibitors; A549 ARE-Fluc reporter, luciferase luminescence, 18-24 h; note: nearly all actives have a fitted effect of over 60% in size
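Nrf2 function is reported as luminescence of an ARE-controlled luciferase in A549 cells. Compounds were tested at several concentrations, and a CellTiter-Fluor read on the same wells flagged cytotoxicity.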
HepG2 viability: HepG2 cytotoxicity, counter-screen for TGF-b inhibitors; HepG2 CAGA-GFP viability, ATP luminescence, 18 h; 0.76% of 410,000 active; Potency, µM (highest dose often 46.1 µM), actives largely listed as cytotoxic
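HepG2 CAGA-GFP cells (1000/well, DMEM with 1% FBS) received compound, then TGF-beta at 500 pg/mL final, and were incubated 18 hours at 37 degrees C. Viability was read by CellTiter-Glo luminescence. Media-only wells were set as complete cell-killing and DMSO as no toxicity.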
A549 tox: kills or reduces viability of A549 cells in Nrf2 counter-screen; 0.16% of 390,000 active; Potency, µM (doses to about 46 µM), usual class: inhibitors; AID 504648; A549 ARE-Fluc cells, CellTiter-Fluor viability, 18-24 h
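A549 ARE-Fluc cells in 5% FBS OPTI-MEM, 5000 cells/well, rested 2 h then exposed to compounds in concentration-response for 18-24 h at 37 °C. Viability by CellTiter-Fluor fluorescence (Ex 405/Em 525) after 30 min; luciferase luminescence (BugLite, 15 min, RT) read afterwards.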
S2 tox: viability counter-screen for ATXN expression inhibitors. AID 651635. Potency, µM (titrated, usually from 56.7 µM), most hits filed as cytotoxic. 0.49% of 400,000 active. S2 cells (HEK-293 line with an ATXN2-luciferase reporter) viability, CellTiter-Fluor protease fluorescence, 24 h; note: nearly all actives have a fitted effect of over 40% in size
Of the large screens only hits and unclear results are named; the others gave an inactive call; ! = a repeat was not active. Calls come from the whole dose curve; as a rule, active = well fitted curve in the direction sought with a large enough effect; inconclusive = small, poorly fitted or top-dose-only effect, or another doubt; inactive = no such curve, though single readings can be large; an effect the other way counts as inactive or inconclusive.

O=C(O)C(C1CCCCC1)C1(O)CCCC1 (stereo unspecified)	none
CCOc1ccc(N(C)S(=O)(=O)c2ccc(C)c(C(=O)NCc3ccccc3OC)c2)cc1	Nrf2 inh 23.1µM
COc1cc(NC(=O)CCc2c(C)nc3cc(-c4ccccc4)nn3c2C)cc(OC)c1OC	Nrf2 inh 2.6µM
O=c1cc(C(F)(F)F)[nH]c2ccc(OC(F)(F)F)cc12	ATXN2 expr inh inconclusive, TGFb inhibitor inconclusive, Nrf2 inh inconclusive, A549 tox inconclusive
COc1cc(CNC(C)c2ccccc2)cc(Br)c1OCc1ccccc1 (stereo unspecified)	ATXN2 expr inh inconclusive, TGFb inhibitor inconclusive, S2 tox inconclusive
Clc1ccc2nc(N3CCNCC3)nc(-c3ccccc3)c2c1	ATXN2 expr inh inconclusive, TGFb inhibitor inconclusive, HepG2 viability 13µM, A549 tox inconclusive
COc1cccc2c1-c1c(O)cccc1C2=O	none (no result: ATXN2 expr inh)
CC(C)CC(N)c1csc(Nc2ccc(C(=O)c3ccccc3)cc2)n1 (stereo unspecified)	ATXN2 expr inh inconclusive, TGFb inhibitor 17.8µM, HepG2 viability 15.8µM, S2 tox inconclusive (no result: Nrf2 inh, A549 tox)
Cc1cc(C)c(Cn2c(C)c(CNCCCc3ccccc3)c(C(=O)O)c2C)c(C)c1	S2 tox inconclusive
COc1ccc(-n2c(C)cc(C(=O)CCl)c2C)cc1	ATXN2 expr inh 30µM, TGFb inhibitor inconclusive, Nrf2 inh inconclusive, HepG2 viability 22µM, A549 tox inconclusive, S2 tox 27µM
CCCn1ncc(CN2CCC(C(=O)Nc3cccc(-c4cccc(F)c4)c3)CC2)c1C	ATXN2 expr inh inconclusive, TGFb inhibitor inconclusive, Nrf2 inh inconclusive, HepG2 viability 18µM, A549 tox inconclusive
Cc1cccc(CS(=O)(=O)c2ncc(Cl)c(C(=O)NCc3ccccc3)n2)c1	TGFb inhibitor 3.16µM, Nrf2 inh inconclusive, HepG2 viability 3.55µM! (no result: ATXN2 expr inh, S2 tox)
O=C(C(Br)=Cc1ccccc1)c1ccccc1	ATXN2 expr inh 20µM, TGFb inhibitor 10µM, S2 tox inconclusive
Cc1ccsc1C(=O)N(c1nc2ccccc2s1)c1c(C)cccc1C	Nrf2 inh 18.4µM
Cc1cc(C)c(S(=O)(=O)/N=C2/C=C(Sc3ncn[nH]3)C(=O)c3ccccc32)cc1C	ATXN2 expr inh 14µM, TGFb inhibitor 0.89µM, Nrf2 inh inconclusive, HepG2 viability 1.8µM, A549 tox inconclusive, S2 tox 22µM
Cc1cc2c(s1)c1cnn(Cc3cc(F)cc(F)c3)c(=O)c1n2C	none (no result: ATXN2 expr inh, TGFb inhibitor, HepG2 viability, S2 tox)
C/C(=N/NC(=O)c1cccs1)c1c(C)[nH]n(-c2nc3ccccc3s2)c1=O	ATXN2 expr inh inconclusive, Nrf2 inh inconclusive, HepG2 viability 1µM
CCN(Cc1ccncc1)Cc1ccc2c(c1)CN(C(=O)c1ccc(OC)cc1)CCO2	none (no result: ATXN2 expr inh, TGFb inhibitor, Nrf2 inh, HepG2 viability, A549 tox)
CCCNC(=O)N(C)C[C@H]1Oc2ncc(Br)cc2C(=O)N([C@H](C)CO)C[C@H]1C	none (no result: Nrf2 inh, A549 tox)
O=C(Nc1ccc(Cl)cc1)c1cc(S(=O)(=O)NC2CCCCCC2)ccc1F	TGFb inhibitor 8.9µM, A549 tox inconclusive (no result: ATXN2 expr inh, Nrf2 inh, S2 tox)
CCOC(=O)CNC(=S)N(Cc1cccs1)C1CCCC1	S2 tox inconclusive
COc1cc(/C=C/c2ccc3cccc(O)c3n2)cc(OC)c1OC	ATXN2 expr inh 16µM, TGFb inhibitor inconclusive, S2 tox inconclusive
O=C(Nc1ccccc1)N1CCCN(c2nccc(C(F)(F)F)n2)CC1	none
CCCN(C(=O)CSCc1ccccc1C)c1c(N)n(Cc2ccccc2)c(=O)[nH]c1=O	none
CCOC(=O)c1ccccc1NC1c2ccccc2C(=O)N1C1CCN(C(=O)OCC)CC1 (stereo unspecified)	TGFb inhibitor inconclusive, Nrf2 inh 16µM, S2 tox inconclusive
CC(=NCc1ccco1)c1c(C)[nH]n(-c2nc3ccccc3s2)c1=O	Nrf2 inh inconclusive
COc1cc(OC)c2ccc(=O)oc2c1C(CCN1CCCC1)c1ccc(N(C)C)cc1 (stereo unspecified)	A549 tox inconclusive, S2 tox inconclusive
CCN(C(=O)CSc1nc2ccccc2nc1Cc1ccc(F)cc1)c1cccc(C)c1	S2 tox inconclusive (no result: Nrf2 inh)
CCOC(=O)N1CCN(S(=O)(=O)c2c(C)nc3sccn3c2=O)CC1	none (no result: ATXN2 expr inh)
O=C(Nc1sc2c(c1C(=O)NCC1CCCO1)CCCC2)c1cccs1 (stereo unspecified)	Nrf2 inh 21µM
CC(C)CC1C(=O)N(Cc2cn(CCC3OCCO3)nn2)CCS(=O)(=O)N1Cc1ccc(-c2ccccc2)cc1 (stereo unspecified)	ATXN2 expr inh inconclusive, TGFb inhibitor inconclusive, S2 tox inconclusive (no result: Nrf2 inh, A549 tox)
Cc1ccc(NC(=O)C2(C)CCN2C(=O)c2ccccc2CCc2ccccc2)cc1C (stereo unspecified)	none (no result: Nrf2 inh, A549 tox)
CN(C)C(=S)N=c1ssc(=S)n1Cc1ccccc1	TGFb inhibitor 2.2µM, S2 tox inconclusive
Cc1ccc(/C=C/C(=O)Nc2cc(S(N)(=O)=O)ccc2O)cc1	none
Cc1cc(=O)n(CC(=O)N2CCN(c3ccc(F)cc3)CC2)c2c1c(C)nn2C	ATXN2 expr inh inconclusive, TGFb inhibitor 7.1µM, Nrf2 inh inconclusive, S2 tox inconclusive
OCC1OC(n2cnc3c(=S)nc[nH]c32)C(O)C1O (stereo unspecified)	TGFb inhibitor 10µM! (no result: ATXN2 expr inh, S2 tox)
COc1ccc(-c2nc3ccccc3o2)cc1NC(=O)C(C)(C)Oc1ccc(Br)cc1	none
Cn1nnnc1Sc1ncnc2scc(-c3ccc(F)cc3)c12	ATXN2 expr inh inconclusive, TGFb inhibitor 11.2µM, Nrf2 inh 23.1µM, HepG2 viability 10µM!, A549 tox inconclusive, S2 tox inconclusive
O=C1c2ccccc2-c2onc3ccc(N4CCCC4)c1c23	ATXN2 expr inh inconclusive, TGFb inhibitor inconclusive, S2 tox 23.8µM
COc1ccc(Cc2nc(-c3ccc(-n4cccc4)cc3)no2)cc1OC	TGFb inhibitor inconclusive, Nrf2 inh 16.4µM
Cc1cc(-c2csc(NC(=O)c3cccc(S(=O)(=O)N(C)C)c3)n2)c(C)n1-c1ccccc1	none
CCCOc1ccc(C(=O)C(c2ccccc2)N2CCOCC2)cc1 (stereo unspecified)	none

From PubChem
